Source: PubChem BioAssay (Tox21)
Records with an inconclusive call do not appear. Active and inactive are the calls of the source. Unless noted, calls come from the whole dose curve; as a rule, active = well fitted curve in the direction sought with a large enough effect in the repeat runs; inconclusive = weak or mixed curves; inactive = no such curve, though single readings can be large; an effect the other way counts as inactive or inconclusive.

Tests used:
[1] = qHTS assay to identify small molecule agonists of the RXR signaling pathway - cell viability counter screen (AID 1159529);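 note: HEK 293T cells carrying an RXR-alpha UAS beta-lactamase reporter; series mostly up to about 77 µM; nearly all actives have a fitted effect of over 50% in size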
Method in brief: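 Same-well viability check after the LiveBLAzer FRET read: CellTiter-Glo added, luminescence measured after 30 min at room temperature. Reporter HEK 293T cells had been treated with compounds for 16 hr following a 5 hr preincubation.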

[2] = qHTS assay to identify small molecule antagonists of the retinoid acid receptor (RAR) signaling pathway - cell viability counter screen (AID 1159551); note: nearly all actives have a fitted effect of over 35% in size
Method in brief: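 ATP-based viability, C3RL4 cells, 6 h at 37 C with 1 uM final retinol co-added after compound; luminescence read 30 min post CellTiter-Glo, RT.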

[3] = qHTS assay to identify small molecule antagonists of the estrogen related receptor (ERR) signaling pathway from Tox21 library - cell viability counter screen (AID 1224834); note: nearly all actives have a fitted effect of over 30% in size
Method in brief: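 Compounds in DMSO were pinned onto ERR cells that had been incubated for 6 h, and the plates were held at 37 C for 17.5 h. CellTiter-Fluor reagent was then added and fluorescence was measured after 30 min.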

[4] = qHTS assay to identify small molecule agonists of the constitutive androstane receptor (CAR) signaling pathway - cell viability counter screen (AID 1224836); note: series mostly up to about 92 µM; nearly all actives have a fitted effect of over 45% in size
Method in brief: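 Compound titrations (15 concentrations) went onto HepG2-CYP2B6-hCAR cells 4 h after seeding, alongside PK11195 at a final 0.75 uM; a 23 h, 37 C/5% CO2 incubation preceded CellTiter-Fluor viability measurement.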

[5] = qHTS assay to identify small molecule antagonists of the constitutive androstane receptor (CAR) signaling pathway - cell viability counter screen (AID 1224837); note: series mostly up to about 92 µM; nearly all actives have a fitted effect of over 45% in size
Method in brief: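 Cells are seeded, rested 4 hr at 37 C/5% CO2, dosed with compound (15-point series) and 50 nM CITCO, incubated a further 23 hr, and then CellTiter-Fluor reagent is added before fluorescence is read. The line is HepG2 with stable hCAR and CYP2B6-2.2kb.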

[6] = biological target: Nuclear receptor subfamily 1 group I member 3 (Homo sapiens) (UniProt Q14994); assay: qHTS assay to identify small molecule antagonists of the constitutive androstane receptor (CAR) signaling pathway (AID 1224838);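 note: HepG2 cells stably expressing hCAR with CYP2B6 luciferase reporter stimulated by CITCO; nearly all actives have a fitted effect of over 40% in size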
Method in brief: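 Luminescence from a CYP2B6-2.2kb promoter reporter in hCAR-expressing HepG2 cells reflects CAR signaling. Cells received compounds at 15 concentrations and 50 nM CITCO (final), then incubated 24 h at 37 C/5% CO2.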

[7] = biological target: Nuclear receptor subfamily 1 group I member 3 (Homo sapiens) (UniProt Q14994); assay: qHTS assay to identify small molecule agonists of the constitutive androstane receptor (CAR) signaling pathway (AID 1224839); note: nearly all actives have a fitted effect of over 15% in size; note: potency is the fitted concentration of half-maximal effect
Method in brief: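 In this screen, CAR-driven CYP2B6 promoter activity is measured by luminescence in HepG2-CYP2B6-hCAR cells after 24 h with test compounds and 0.75 uM PK11195 (final concentration).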

[8] = qHTS assay to identify small molecule antagonists of the estrogen related receptor signaling pathway with the pleiotropic PPARgamma coactivator (PGC) from Tox21 10K library - cell viability counter screen (AID 1224840; active = well fitted cell-killing curve with a large enough effect in the repeat runs, not every such curve was filed as active; note: nearly all actives have a fitted effect of over 40% in size)
Method in brief: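 Cell viability is measured by CellTiter-Fluor fluorescence in PGC/ERR cells that receive compounds after a 6-hour attachment period and are then incubated 17.5 hours at 37 C.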

[9] = biological target: Thyrotropin receptor (Homo sapiens) (UniProt P16473); assay: qHTS assay to identify small molecule agonists of the thyroid stimulating hormone receptor (TSHR) signaling pathway (AID 1224843; calls by dose curve; note: nearly all actives have a fitted effect of over 45% in size)
Method in brief: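 Using 15 concentrations per compound in triplicate, cAMP production was monitored in TSHR-HEK293 cells after 30 min compound incubation at RT; HTRF reagents followed, with fluorescence intensity recorded after 1 h.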

[10] = biological target: Luciferin 4-monooxygenase (Photinus pyralis) (UniProt P08659); assay: qHTS assay to identify small molecule inhibitors of firefly luciferase (AID 1224835); note: nearly all actives have a fitted effect of over 25% in size; note: potency is the fitted concentration of half-maximal effect
Method in brief: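 Quantitative HTS format; KM concentrations of both substrates. Purified P. pyralis FLuc activity quantified from luminescence images.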

[11] = qHTS assay to identify small molecule antagonists of the estrogen related receptor signaling pathway with the pleiotropic PPARgamma coactivator (PGC) from Tox21 10K library (AID 1224841; call rule not given here; note: series mostly up to about 92 µM; actives are mostly falling curves and most rising ones were filed inactive; nearly all actives have a fitted effect of over 50% in size)
Method in brief: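 Cells stably carrying the PGC/ERR reporter, seeded at 2,000 per well, received pin-transferred compounds 6 h post-plating. Exposure lasted 18 h at 37 C. Signal: One-Glo luminescence.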

[12] = qHTS assay to identify small molecule agonists of the estrogen related receptor signaling pathway with the pleiotropic PPARgamma coactivator (PGC) from Tox21 10K library (AID 1224842); note: nearly all actives have a fitted effect of over 15% in size
Method in brief: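 PGC/ERR reporter cells (NTP line) were seeded 2,000 per well, rested 6 h at 37 C/5% CO2, then pin-dosed with compounds in DMSO for 18 h at 37 C; luciferase read by One-Glo luminescence after 30 min at room temperature.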

[13] = qHTS assay to identify small molecule antagonists of the retinoic acid receptor (RAR) signaling pathway (AID 1159552; note: nearly all actives have a fitted effect of over 50% in size)
Method in brief: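 Readout: luciferase luminescence, 30 min post-reagent at RT. Setup: C3RL4 RARE reporter cells, compounds plus retinol 1 uM final, 6 hr incubation at 37 C and 5% CO2.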

[14] = qHTS assay to identify small molecule agonists of the retinoic acid receptor (RAR) signaling pathway (AID 1159553)
Method in brief: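 Quantitative high-throughput format: the Tox21 10K library was tested on C3RL4 RARE-luciferase cells for 6 hr at 37 C and 5% CO2, with luminescence measured after a 30 min room-temperature reagent step.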

[15] = qHTS assay to identify small molecule antagonists of the estrogen related receptor (ERR) signaling pathway - cell viability counter screen (AID 1224818);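 note: series mostly up to about 46 µM; viability measured after 17.5 h of compound exposure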
Method in brief: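 Quantitative high-throughput viability counter screen in ERR cells. Compounds (DMSO) incubated 17.5 h at 37 C; read-out was CellTiter-Fluor fluorescence.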

[16] = qHTS assay to identify small molecule antagonists of the estrogen related receptor (ERR) signaling pathway (AID 1224819;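 note: luminescence from an ERR-driven luciferase reporter measured with One-Glo reagent; series mostly up to about 46 µM; nearly all actives have a fitted effect of over 50% in size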)
Method in brief: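 ERR reporter cell line (NTP) plated at 2,000 cells/well, settled 6 h at 37C/5% CO2, then exposed to LOPAC compounds for 18 h at 37C. One-Glo luciferase luminescence read after 30 min at room temperature.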

[17] = qHTS assay to identify small molecule agonists of the estrogen related receptor (ERR) signaling pathway (AID 1224820)
Method in brief: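 Following a 6 h settling period, 2,000 ERR cells per well receive DMSO-dissolved compounds by pin tool and incubate 18 h at 37 C; agonist activity is scored from One-Glo luminescence read 30 min post-addition.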

[18] = tested on: estrogen-related receptor alpha (ERRalpha) with PGC-1alpha coactivator, human; assay: qHTS assay to identify small molecule antagonists of the estrogen related receptor signaling pathway with the pleiotropic PPARgamma coactivator (PGC) (AID 1224821; calls by dose curve)
Method in brief: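 Screening used NTP's PGC/ERR cells, dosed via pin tool with compound in DMSO alongside positive and negative controls. After 18 h at 37 C, One-Glo reagent sat 30 min at room temperature before luminescence detection.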

[19] = qHTS assay to identify small molecule antagonists of the estrogen related receptor signaling pathway with the pleiotropic PPARgamma coactivator (PGC) cell viability counter screen (AID 1224822; note: series mostly up to about 46 µM)
Method in brief: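 Cytotoxicity in the PGC/ERR cell line is assessed with CellTiter-Fluor, read as fluorescence intensity 30 min after reagent addition, following 17.5 h compound treatment at 37 C.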

[20] = qHTS assay to identify small molecule agonists of the estrogen related receptor signaling pathway with the pleiotropic PPARgamma coactivator (PGC) (AID 1224823)
Method in brief: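 In this quantitative high-throughput screen, an 18 h, 37 C treatment of PGC/ERR cells with compounds in DMSO preceded a One-Glo luminescence read taken after 30 min at room temperature.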

Measured: Potency

Chain of Luciferin 4-monooxygenase (Photinus pyralis) (P08659 whole entry, looked up): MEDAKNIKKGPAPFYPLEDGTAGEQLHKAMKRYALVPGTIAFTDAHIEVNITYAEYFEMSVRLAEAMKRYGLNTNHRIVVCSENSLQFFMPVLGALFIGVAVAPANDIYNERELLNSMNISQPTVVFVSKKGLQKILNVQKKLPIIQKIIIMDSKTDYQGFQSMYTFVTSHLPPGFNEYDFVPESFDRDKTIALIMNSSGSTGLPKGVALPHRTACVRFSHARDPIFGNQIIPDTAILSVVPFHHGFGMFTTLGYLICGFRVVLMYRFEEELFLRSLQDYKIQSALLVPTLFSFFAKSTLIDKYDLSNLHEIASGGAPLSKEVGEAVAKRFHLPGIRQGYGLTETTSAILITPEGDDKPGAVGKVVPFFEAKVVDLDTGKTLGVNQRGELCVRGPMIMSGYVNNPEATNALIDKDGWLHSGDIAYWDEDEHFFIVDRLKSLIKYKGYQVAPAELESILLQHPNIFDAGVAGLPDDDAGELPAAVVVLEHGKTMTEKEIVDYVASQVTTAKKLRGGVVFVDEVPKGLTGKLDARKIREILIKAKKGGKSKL
Chain of Thyrotropin receptor (Homo sapiens) (P16473 whole entry, looked up): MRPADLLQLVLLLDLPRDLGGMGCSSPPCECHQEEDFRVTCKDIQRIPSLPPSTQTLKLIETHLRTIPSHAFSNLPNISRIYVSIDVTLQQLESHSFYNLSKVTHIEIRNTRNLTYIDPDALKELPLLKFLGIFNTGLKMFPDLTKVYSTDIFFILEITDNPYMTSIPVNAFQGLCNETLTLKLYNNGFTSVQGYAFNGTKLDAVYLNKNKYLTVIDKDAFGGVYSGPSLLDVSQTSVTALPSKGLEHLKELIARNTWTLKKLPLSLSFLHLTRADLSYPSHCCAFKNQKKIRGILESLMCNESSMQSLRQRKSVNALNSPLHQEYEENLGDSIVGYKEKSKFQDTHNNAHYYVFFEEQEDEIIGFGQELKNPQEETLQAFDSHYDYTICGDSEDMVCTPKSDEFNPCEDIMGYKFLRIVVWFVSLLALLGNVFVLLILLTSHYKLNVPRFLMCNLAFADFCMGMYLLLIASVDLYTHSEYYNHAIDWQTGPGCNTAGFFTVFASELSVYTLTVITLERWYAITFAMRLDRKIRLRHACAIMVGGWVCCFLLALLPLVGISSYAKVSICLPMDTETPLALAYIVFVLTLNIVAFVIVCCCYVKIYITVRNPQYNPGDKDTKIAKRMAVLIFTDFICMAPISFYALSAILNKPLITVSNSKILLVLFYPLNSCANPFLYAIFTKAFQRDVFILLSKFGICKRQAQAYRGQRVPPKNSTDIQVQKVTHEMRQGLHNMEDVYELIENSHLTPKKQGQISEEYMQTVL
Chain of Nuclear receptor subfamily 1 group I member 3 (Homo sapiens) (Q14994 whole entry, looked up): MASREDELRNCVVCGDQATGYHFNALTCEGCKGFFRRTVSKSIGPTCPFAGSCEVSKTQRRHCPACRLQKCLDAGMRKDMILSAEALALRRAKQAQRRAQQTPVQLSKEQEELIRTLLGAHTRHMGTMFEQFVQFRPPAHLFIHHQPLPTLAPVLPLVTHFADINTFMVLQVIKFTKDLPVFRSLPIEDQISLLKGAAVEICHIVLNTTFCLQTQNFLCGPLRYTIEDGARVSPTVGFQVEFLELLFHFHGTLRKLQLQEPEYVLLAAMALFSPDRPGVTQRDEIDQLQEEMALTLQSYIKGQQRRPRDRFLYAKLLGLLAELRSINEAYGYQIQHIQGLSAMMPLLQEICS

C1CCC2=NCCCN2CC1
inactive: [1] | [2] | [3] | [4] | [5] | [6] | [7] | [8] | [9]

C=CN1CCCCCC1=O
inactive: [1] | [2] | [3] | [10] | [4] | [5] | [8]

CC(CO)(CO)[N+](=O)[O-]
inactive: [1] | [2] | [3] | [10] | [4] | [5] | [8]

CCCCCCCCCC[N+](C)(C)[O-]
inactive: [1] | [2] | [3] | [10] | [4] | [5] | [8] | [11] | [12]

NC(=O)NC1N=C([O][Al])NC1=O (stereo not drawn)
inactive: [1] | [2] | [3] | [10] | [4] | [5] | [8] | [9]

NC(CCC(=O)O)C(=O)O (stereo not drawn)
inactive: [1] | [2] | [3] | [10] | [4] | [5] | [6] | [7] | [8] | [9]

c1ccc(Cc2ccccc2)cc1
inactive: [1] | [3] | [10] | [4] | [5] | [8]

C[C@H]1[C@H](NC(=O)/C(=N/OC(C)(C)C(=O)O)c2csc(N)n2)C(=O)N1S(=O)(=O)O (stereo in doubt)
inactive: [1] | [13] | [14] | [3] | [4] | [5] | [6] | [7] | [8] | [9]

CN(C)CCN(C)CCN(C)C
inactive: [1] | [3] | [10] | [4] | [5] | [6] | [7] | [8] | [9]

O=CN(CCO)CCO
inactive: [1] | [3] | [10] | [4] | [5] | [8] | [11] | [12]

CC(C)[C@H]1CC[C@@H](C)CC1=O
inactive: [1] | [3] | [10] | [4] | [5] | [8] | [9]

CCOc1ccc2nc(S(N)(=O)=O)sc2c1
inactive: [1] | [3] | [4] | [5] | [6] | [8] | [9]
active: [10] 34.7 µM | [7] 7.5 µM

Cc1ccc(-c2ncc(Cl)cc2-c2ccc(S(C)(=O)=O)cc2)cn1
inactive: [1] | [3] | [10] | [4] | [5] | [8] | [9]

CCCCCC(=O)OCCc1ccccc1
inactive: [1] | [3] | [4] | [5] | [6] | [7] | [8] | [11] | [12] | [9]
active: [10] 15.9 µM

CC(=O)c1ccccc1[N+](=O)[O-]
not listed: [2] | [13] | [15] | [16] | [17] | [18] | [19] | [20]
inactive: all other assays above

CN(C)C(=O)Oc1ccc[n+](C)c1
not listed: [2] | [11] | [13] | [14]
inactive: all other assays above

CC1=CC(=O)[C@H]2C[C@@H]1C2(C)C
inactive: [1] | [3] | [10] | [4] | [5] | [8]

O=C1CCCCCCCCCCCCCCO1
inactive: [2] | [13] | [14] | [3] | [10] | [4] | [5] | [8]

CC(=O)Oc1cccc(C)c1
inactive: [1] | [3] | [10] | [4] | [5] | [6] | [7] | [8] | [11] | [12] | [9]

C[C@H]1C[C@H]2[C@@H]3CCC4=CC(=O)C=C[C@]4(C)[C@H]3C(=O)C[C@]2(C)[C@@]1(O)C(=O)CO
not listed: [2] | [14] | [15] | [16] | [17] | [18] | [19] | [20]
inactive: all other assays above

c1ccc2sc(SN3CCOCC3)nc2c1
inactive: [1] | [13] | [3] | [4] | [5] | [6] | [8] | [11] | [12] | [9]

C=C(C)C(=O)OCC1CCCO1 (stereo not drawn)
inactive: [1] | [13] | [3] | [10] | [4] | [5] | [6] | [7] | [8]

CN(C)CCCN(C)CCCN(C)C
inactive: [1] | [3] | [10] | [4] | [5] | [8] | [9]

O=C(O)CCCC[P+](c1ccccc1)(c1ccccc1)c1ccccc1
inactive: [1] | [14] | [3] | [10] | [4] | [5] | [6] | [7] | [8] | [9]
